From PubChem BioAssay
Giardia FBPA inh – qHTS Assay for Inhibitors of Fructose-1,6-bisphosphate Aldolase from Giardia Lamblia | A8B2U2 | purified Giardia FBPA | Potency, µM (titrated, usually from 59.6 µM), inactives show at the top dose activity, negative = inhibition, most hits filed as inhibitors | hit rate 0.71% among 290,000; note: nearly all actives have a fitted effect of over 55% in size
Target sequence (A8B2U2 whole entry, looked up): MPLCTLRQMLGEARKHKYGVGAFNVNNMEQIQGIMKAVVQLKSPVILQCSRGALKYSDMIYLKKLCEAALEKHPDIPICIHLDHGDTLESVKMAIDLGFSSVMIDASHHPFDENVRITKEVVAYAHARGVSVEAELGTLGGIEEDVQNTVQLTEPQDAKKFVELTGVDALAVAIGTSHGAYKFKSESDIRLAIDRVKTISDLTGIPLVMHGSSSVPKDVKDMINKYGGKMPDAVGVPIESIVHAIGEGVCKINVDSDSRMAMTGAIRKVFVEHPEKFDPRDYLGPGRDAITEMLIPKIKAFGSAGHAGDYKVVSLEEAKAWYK
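Giardia FBPA (40 nM reagent) was preincubated 10 min at RT with compound (up to 57.5 uM final), then substrate plus GAPDH/TPI/NAD/arsenate coupling system with diaphorase/resazurin was added; resorufin fluorescence (525/598 nm) was read after 20 min.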
AMA1 RON2 block – qHTS for Inhibitors of AMA1-RON; Towards Development of Antimalarial Drug Lead: Primary Screen; hit rate 0.2% among 360,000; AlphaScreen AMA1-biotinylated RON2 peptide binding; AID 720542, 2013; Potency, µM (series often up to 58.2 µM), for the others: at the highest dose activity change, negative = inhibition, most hits filed as inhibitors;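 note: 0% = vehicle wells and -100% = peptide control; nearly all actives have a fitted effect of over 45% in size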
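AMA1 (3D7) with his tag at 25 nM final met compounds first, then biotinylated RON2 peptide at 25 nM; detection used donor plus acceptor beads, 10 µg/mL apiece, read by AlphaScreen after 30 min at room temperature.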
LmPK inhibitor – qHTS Assay for Inhibitors of Leishmania Mexicana Pyruvate Kinase (LmPK) | Q27686 | Potency, µM (top dose mostly 57.5 µM), for inactives: at the highest dose activity change, negative = inhibition, hits mostly inhibitors | hit rate 0.37% among 290,000 | purified LmPK, Kinase-Glo ATP luminescence, 1 h
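0.1 nM LmPK, 0.5 mM PEP, 0.1 mM ADP; 50 mM imidazole pH 7.2, 7 mM MgCl2, 50 mM KCl; 1 h RT. Kinase-Glo luminescence readout, normalized to no-enzyme (full inhibition) and uninhibited wells.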
AmpC inh no detg – qHTS Inhibitors of AmpC Beta-Lactamase (assay without detergent) | hit rate 0.52% among 330,000 | P00811 | Potency, µM (titrated, usually from 57.1 µM), for the others: at the highest dose activity change, negative = inhibition, hits mostly inhibitors | AmpC nitrocefin hydrolysis, absorbance 480 nm, 0.0001% Triton;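 note: plate controls were no compound for no effect and no enzyme for full effect; nearly all actives have a fitted effect of over 20% in size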
Target sequence (P00811 whole entry, looked up): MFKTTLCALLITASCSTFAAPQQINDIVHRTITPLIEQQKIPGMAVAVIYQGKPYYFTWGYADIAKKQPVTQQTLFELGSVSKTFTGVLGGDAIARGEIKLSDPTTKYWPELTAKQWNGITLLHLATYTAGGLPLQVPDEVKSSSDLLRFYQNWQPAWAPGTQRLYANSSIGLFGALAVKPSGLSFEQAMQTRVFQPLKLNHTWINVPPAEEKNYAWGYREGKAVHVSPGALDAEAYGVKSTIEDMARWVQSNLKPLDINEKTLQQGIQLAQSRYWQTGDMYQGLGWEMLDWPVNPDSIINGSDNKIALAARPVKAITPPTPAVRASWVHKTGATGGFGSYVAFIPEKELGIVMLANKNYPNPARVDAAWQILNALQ
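AmpC (5.3 nM in the dispensed reagent) in 20 mM phosphate pH 7.0 with 0.01% (detergent screen) or 0.0001% Triton X-100 was preincubated with compounds for 15 min at room temperature. Nitrocefin was then added from an 800 uM solution, and hydrolysis was followed at 480 nm.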
AmpC inh detg – qHTS Inhibitors of AmpC Beta-Lactamase (assay with detergent) | Potency, µM (titrated, usually from 114 µM), without a hit: at the highest dose activity change, negative = inhibition, hits mostly inhibitors | hit rate 0.041% among 370,000 | P00811 | AmpC hydrolysis of nitrocefin, absorbance 480 nm, 0.01% Triton;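 note: 0% = no-compound wells and -100% = no-enzyme wells; nearly all actives have a fitted effect of over 25% in size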
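AmpC (5.3 nM in the dispensed reagent) in 20 mM phosphate pH 7.0 with 0.01% (detergent screen) or 0.0001% Triton X-100 was preincubated with compounds for 15 min at room temperature. Nitrocefin was then added from an 800 uM solution, and hydrolysis was followed at 480 nm.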
* hit, by the source's call; ? = inconclusive; nt = no result given; [ ] = remark or other dose. Only some compounds are listed: those with a hit (about 1.3% of all), similar ones and a draw of the others. Calls come from the whole dose curve; as a rule, active = well fitted curve in the direction sought with a large enough effect; inconclusive = small, poorly fitted or top-dose-only effect, or another doubt; inactive = no such curve, though single readings can be large; an effect the other way counts as inactive or inconclusive. Unless noted, % is set by controls: 0 for no effect and ±100 for the full control effect; potency is the fitted concentration of half-maximal effect.

SMILES	Giardia FBPA inh	AMA1 RON2 block	LmPK inhibitor	AmpC inh no detg	AmpC inh detg
O=C(COc1ccccc1C(=O)N/N=C\c1ccc(O)c(O)c1)N/N=C/c1ccc(O)c(O)c1	-22.0%	?	0.4%	39.8µM*	?
c1ccc2c(c1)SCc1c-2[nH]c2ccccc12	-0.6%	nt	nt	nt	nt
Cc1ccc(S(=O)(=O)c2nc(C)oc2NCc2ccccc2)cc1	-20.4%	nt	1.2%	-59.7%	50.1µM*
O=c1cc(OCc2ccccc2)cc[nH]1	nt	1.12µM*	nt	-8.3%	?
COCCOC(=O)c1cc(C(=O)c2cc(Cl)ccc2O)coc1=N	0.2%	5.9%	-4.5%	-24.0%	3.9%
CSc1ccc(-c2nc3cnccn3c2Nc2ccc3c(c2)OCO3)cc1	-12.1%	?	4.5%	9.5%	-9.0%
CCCc1cc(C(=O)NCCc2ccccc2)no1	1.8%	8.1%	9.0%	11.2µM*	-3.6%
Oc1ccc(-c2csc(Nc3ccccn3)n2)cc1O	-16.6%	2.3%	?	1.58µM*	-7.9%
Clc1ccc(CSc2cc3c(nn2)-c2ccccc2CC3)cc1Cl	-0.7%	24.0%	2.7%	0.316µM*	4.6%
Cc1cc(C)c(C#N)c(Sc2nnnn2-c2ccccc2)n1	-0.8%	-2.5%	-0.9%	0.562µM*	?
Cc1ccc(C)c2[nH]c(=O)c(CCNC(=O)Cc3cccs3)cc12	2.7%	-7.2%	-2.7%	-5.8%	-14.7%
c1ccc2c(c1)CCN(c1nc3cc4c(cc3s1)OCCO4)C2	?	-24.8%	22.4µM*	-7.7%	0.0%
Cc1nc2c(O)cccc2cc1CO	19.9µM*	89.2%	6.3%	2.2%	-0.5%
COc1cc(N(C)C)cc(CN(C)CCc2ccc([N+](=O)[O-])cc2)c1O	7.92µM*	nt	nt	nt	nt
CCN1CCN(C(c2cccs2)C(C)NC(=O)NC2CCCCC2)CC1 (configuration not stated)	0.9%	-7.8%	-1.3%	44.7µM*	?
COC(=O)Cn1cc(/C=N/NC(=O)c2ccc(C#N)cc2F)c2ccccc21	3.1%	35.5%	-0.6%	-32.8%	-3.7%
CCOc1cc2[nH]c(=S)n(CCCN(CC)CC)c(=O)c2cc1OCC	-25.2%	2.2%	-6.2%	1.4%	0.4%
O=C(NC1CCCC1)c1sc(=S)n2c1[nH]c(=O)c1ccccc12	-6.0%	8.5%	22.4µM*	-24.6%	1.5%
O=C(O)c1ccc2c(c1)C1C(Cl)C(Sc3ccccc3[N+](=O)[O-])CC1C(c1cccc([N+](=O)[O-])c1)N2 (configuration not stated)	-14.9%	-29.1%	2.3%	17.8µM*	-14.1%
CCn1nc2cc(C(=O)NCc3cc(C(F)(F)F)cc(C(F)(F)F)c3)ccc2c1OC	2.9%	-5.6%	0.3%	55.3%	0.1%
CCOc1ccc(-n2c(SCC(=O)NCc3ccco3)nnc2-c2c[nH]c3ccccc23)cc1	3.8%	-1.3%	7.7%	1.41µM*	?
COC(=O)N(C)C[C@@H]1OCc2cnnn2CCCC(=O)N([C@H](C)CO)C[C@H]1C	nt	3.3%	nt	nt	nt
O=c1c2ccccc2c(-c2ccc(O)cc2)nn1-c1cccc(C(F)(F)F)c1	-3.3%	-1.9%	4.6%	17.8µM*	1.7%
Cc1cnc(C(=O)Nc2ccccc2-n2cccc2)cn1	-1.0%	29.6%	3.6%	-8.9%	15.4%
COC(=O)c1ccc(N2CCc3ccccc32)c([N+](=O)[O-])c1	1.3%	12.6µM*	4.9%	-23.8%	-11.8%
SMILES	Giardia FBPA inh	AMA1 RON2 block	LmPK inhibitor	AmpC inh no detg	AmpC inh detg
NC(=S)N/N=C/c1ccc(-c2cc(Cl)c(Cl)cc2Cl)o1	-5.6%	63.8%	-4.7%	20µM*	0.5%
CN(CC(=O)Nc1ccc(Cl)c(C(F)(F)F)c1)C(=O)CCCNC(=O)c1ccc(Cl)cc1	nt	-1.2%	nt	138.6%	?
CC[C@H](C)[C@H](NC(=O)[C@@H]1CCCN1C(=O)[C@H](Cc1cnc[nH]1)NC(=O)[C@@H](NC(=O)[C@H](Cc1ccc(O)cc1)NC(=O)[C@@H](NC(=O)[C@H](CCCN=C(N)N)NC(=O)CNC)C(C)C)[C@@H](C)CC)C(=O)O	0.9%	nt	nt	nt	nt
Cc1cc(C)cc(NC(=O)NCCn2nnc3cc(S(=O)(=O)N(C)C)ccc32)c1	nt	nt	nt	nt	-1.5%
O=C(COC(=O)c1ccccc1Nc1ccccc1)c1ccccc1	0.7%	69.4%	0.8%	-39.4%	-12.2%
CCOc1ccc(N2C(=O)/C(=C/c3ccco3)C(=O)NC2=S)cc1	8.1%	3.98µM*	18.9%	12.6µM*	?
CCOC(=O)c1scc(-c2ccc(C)cc2)c1S(=O)(=O)Nc1cccc(CC)c1	nt	nt	nt	nt	-2.7%
CN(C)C(=O)COc1ncnc2sc(-c3ccccc3)cc12	3.5%	15.3%	1.1%	-13.0%	4.0%
CCCCCCCCCCCCCCCCSCC(COC)COP(=O)([O-])OCC[N+](C)(C)C (configuration not stated)	4.6%	nt	nt	nt	nt
O=C(O)c1cccc(COc2ccccc2Cl)c1	?	-4.1%	14.1µM*	1.1%	-2.0%
NC[C@H](O)c1ccc(O)c(O)c1	?	2.82µM*	nt	-34.5%	-14.2%
COc1ccc2c(c1)CCCC21NC(=O)N(CC(=O)NCc2cccs2)C1=O (configuration not stated)	nt	-7.9%	nt	-21.8%	nt
Cc1n[nH]c(=S)n1/N=C/c1ccc(-c2ccccc2[N+](=O)[O-])o1	-11.3%	14.1%	-10.9%	-48.4%	2.0%
C[C@H]1CN([C@@H](C)CO)C(=O)c2cc(Br)cnc2O[C@@H]1CN(C)C(=O)Nc1ccc(C(F)(F)F)cc1	nt	2.8%	nt	nt	nt
O=[N+]([O-])c1ccc(Oc2cccc3cccnc23)c([N+](=O)[O-])c1	19.9µM*	-18.8%	1.5%	-21.0%	?
CC1CCCCC1NC(=O)Cn1ncc2ccccc21 (configuration not stated)	-2.6%	9.9%	0.8%	3.16µM*	?
CCCOc1ccc(C2C(C(=O)/C=C/c3ccco3)=C(O)C(=O)N2CCN2CCOCC2)cc1OC (configuration not stated)	7.92µM*	-18.3%	-0.8%[11.5 µM]	91.6%	-3.8%
CCOc1ccc(/C=N/NC(=O)c2[nH]ncc2Br)c(O)c1	11.6%	37.0%	7.94µM*	-29.3%	2.0%
CC(=O)Nc1ccc(S(=O)(=O)Nc2nnc(C)s2)cc1	nt	-11.3%	nt	nt	nt
